Source: PubChem BioAssay (NCATS)
Inconclusive results are not listed. Unmarked numbers belong to inactive results. Activity calls are given as the source filed them. The call rests on the fitted dose curve; in most records, active means well fitted inhibition curve with a large enough effect; inconclusive means small, poorly fitted or top-dose-only effect; inactive means no such curve, though single readings can be large or run the other way.

Each compound was assayed against Rap guanine nucleotide exchange factor 4 (Homo sapiens) (UniProt Q8WZA2) (assay: Confirmatory qHTS for antagonist of cAMP-regulated guanine nucleotide exchange factor 4 (EPAC2) (AID 1645885; further: nearly all actives have a fitted effect of over 25% in size; further: potency means the concentration at half of the fitted maximal effect; on activity change, negative = inhibition: on the % scale 0 is the no-effect control and ±100 the full control effect)). Settings: EPAC2 Rap1B-BODIPY-GDP exchange fluorescence, biochemical; series mostly up to 12.7 µM; activity change, negative = inhibition: at the top concentration.
Sequence of Rap guanine nucleotide exchange factor 4 (Homo sapiens) (Q8WZA2 whole entry, looked up): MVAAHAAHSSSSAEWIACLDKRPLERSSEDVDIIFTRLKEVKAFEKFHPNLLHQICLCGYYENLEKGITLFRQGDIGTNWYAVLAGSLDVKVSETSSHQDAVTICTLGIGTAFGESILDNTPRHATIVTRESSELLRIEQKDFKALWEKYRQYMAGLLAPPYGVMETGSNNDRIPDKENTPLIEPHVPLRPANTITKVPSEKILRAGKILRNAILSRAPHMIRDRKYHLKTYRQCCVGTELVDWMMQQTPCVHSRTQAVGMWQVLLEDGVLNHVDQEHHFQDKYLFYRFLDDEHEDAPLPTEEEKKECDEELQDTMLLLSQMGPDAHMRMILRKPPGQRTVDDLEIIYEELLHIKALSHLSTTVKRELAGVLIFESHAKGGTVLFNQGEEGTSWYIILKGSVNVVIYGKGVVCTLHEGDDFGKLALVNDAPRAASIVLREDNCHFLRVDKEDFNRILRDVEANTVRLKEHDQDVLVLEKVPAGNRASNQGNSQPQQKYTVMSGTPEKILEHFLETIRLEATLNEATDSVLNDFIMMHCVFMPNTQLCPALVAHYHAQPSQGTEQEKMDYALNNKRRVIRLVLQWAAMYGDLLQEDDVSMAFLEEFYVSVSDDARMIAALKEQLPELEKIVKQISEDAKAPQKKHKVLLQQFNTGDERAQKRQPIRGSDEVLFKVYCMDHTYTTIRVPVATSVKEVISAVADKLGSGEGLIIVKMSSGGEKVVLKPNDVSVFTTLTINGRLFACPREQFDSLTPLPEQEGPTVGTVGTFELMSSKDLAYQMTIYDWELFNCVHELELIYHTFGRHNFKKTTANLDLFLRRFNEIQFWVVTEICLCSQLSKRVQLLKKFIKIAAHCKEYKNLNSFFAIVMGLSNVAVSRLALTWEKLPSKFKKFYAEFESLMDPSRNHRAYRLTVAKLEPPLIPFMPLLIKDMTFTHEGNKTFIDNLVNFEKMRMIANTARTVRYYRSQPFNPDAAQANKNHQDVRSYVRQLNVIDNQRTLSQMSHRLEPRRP

Q: Which “activity change, negative = inhibition” value does the source give for `COc1cc2c(cc1OC)-c1cc(NC3CCCCC3)nc(=O)n1CC2` here?
A: Its value is -12.6%.

Q: For `Cc1ccccc1OCc1nc2ccccc2n1Cc1ccccc1Cl`, which “activity change, negative = inhibition” value is on record?
A: Its value is -2.59%.

Q: How did the “activity change, negative = inhibition” value turn out when `CCOC(=O)C1CCN(C(=O)c2cccc(S(=O)(=O)N(CC)c3ccccc3)c2)CC1` was run?
A: The value was -18.3% [at 114 µM].

Q: How did the Potency turn out when `CN(C)c1ccc(/C=C/C(=O)c2ccc3c(c2)OCO3)cc1` was run?
A: Its Potency is 37.9 µM (active).

Q: How did the “activity change, negative = inhibition” value turn out when `COc1ccccc1Sc1nc(-c2ccccc2)ncc1OC` was run?
A: The value was -30.7%.

Q: How did the “activity change, negative = inhibition” value turn out when `O=C(NCC1CCCO1)c1ccc(C(=O)NCC2CCCO2)cc1` (configuration not stated) was run?
A: Its value is 3.68%.

Q: For `CCOC(=O)c1sc(N=NC2=C(O)CCCC2=O)c(C(=O)OCC)c1C`, which “activity change, negative = inhibition” value is on record?
A: The value was -14.8%.

Q: How did the “activity change, negative = inhibition” value turn out when `COC(=O)C1(Cc2ccccc2)NC(c2ccc(F)cc2)C2C(=O)N(C)C(=O)C21` (configuration not stated) was run?
A: The value was 4.15%.

Q: How did the “activity change, negative = inhibition” value turn out when `CCCC1CC(c2csc(N)n2)CCO1` (configuration not stated) was run?
A: The value was -15.1% [at 114 µM].

Q: How did the “activity change, negative = inhibition” value turn out when `CCOc1cccc(CC(=O)NCc2ccc3c(c2)CCN3C(C)=O)c1OCC` was run?
A: The value was -5.05%.

Q: How did the “activity change, negative = inhibition” value turn out when `O=C(COc1ccc(F)cc1)Nc1nccs1` was run?
A: Its value is -0.713% [at 114 µM].

Q: How did the “activity change, negative = inhibition” value turn out when `COC(=O)C1=CN(c2ccc(F)cc2)C(N)=C(C#N)C1c1cccc(OC)c1OC` (configuration not stated) was run?
A: The value was -7.5%.

Q: Which “activity change, negative = inhibition” value does the source give for `Cc1ccc(Cl)cc1NC(=O)c1ccccc1OCC(=O)Nc1ccc(Cl)cc1` here?
A: Its value is -5.12%.

Q: `CC(C)(C)c1nc(-c2ccccc2)nc2c1OCCC2` was tested. Which “activity change, negative = inhibition” value did it give?
A: The value was 21.5% [at 114 µM].

Q: `COc1ccc(-c2oc3cccnc3c2C#CCO)cc1` was tested. Which “activity change, negative = inhibition” value did it give?
A: Its value is 15% [at 114 µM].

Q: How did the “activity change, negative = inhibition” value turn out when `COC(=O)c1cc(OC)nc2ccc(Br)cc12` was run?
A: The value was 9.04% [at 114 µM].

Q: How did the Potency turn out when `CCOC(=O)c1cc2n(c1N)-c1ccccc1C2=O` was run?
A: Its Potency is 23.9 µM (active).

Q: How did the “activity change, negative = inhibition” value turn out when `CCN(CC(=O)Nc1ccccc1C(F)(F)F)C(=O)CCOc1ccccc1C` was run?
A: The value was -7.05%.

Q: `COc1cccc(OCCOc2ccc(/C=C3\C(=N)N4N=C(S(C)(=O)=O)SC4=NC3=O)cc2OC)c1` was tested. Which “activity change, negative = inhibition” value did it give?
A: Its value is 124% [at 114 µM].

Q: How did the Potency turn out when `Cc1sc(N)c(C(=O)c2ccccc2Cl)c1C` was run?
A: Its Potency is 19 µM (active).

Q: For `O=C(NS(=O)(=O)c1ccc2ccc(S(=O)(=O)NCCSc3ccccc3)cc2c1)c1cccc2ccccc12`, which Potency is on record?
A: The Potency was 67.5 µM (active).

Q: `COc1ccc(N2CCN(C(=O)c3cc(C)on3)CC2)cc1` was tested. Which “activity change, negative = inhibition” value did it give?
A: Its value is -0.798% [at 114 µM].

Q: Which “activity change, negative = inhibition” value does the source give for `COc1ccc(N(C)S(=O)(=O)c2cccc3nsnc23)cc1` here?
A: The value was -15% [at 114 µM].

The compounds below were run against Rap guanine nucleotide exchange factor 3 (Homo sapiens) (UniProt O95398) (assay: Counterscreen qHTS for antagonist of cAMP-regulated guanine nucleotide exchange factor 3 (EPAC1) (AID 1645888;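 further: fluorescence loss as bound BODIPY-GDP is released from Rap1B; % of control where 0% means no effect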)). Settings: Rap1B-BODIPY-GDP nucleotide exchange, fluorescence; series mostly up to 154 µM; activity change, negative = inhibition: at the top concentration.
Outline: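 Measured: fluorescence of BODIPY-GDP bound to Rap1B, which falls as exchange proceeds. Conditions include 50 uM competing GDP, 5 and 30 min reads, and a later cAMP challenge for antagonist detection.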

Sequence of Rap guanine nucleotide exchange factor 3 (Homo sapiens) (O95398 whole entry, looked up): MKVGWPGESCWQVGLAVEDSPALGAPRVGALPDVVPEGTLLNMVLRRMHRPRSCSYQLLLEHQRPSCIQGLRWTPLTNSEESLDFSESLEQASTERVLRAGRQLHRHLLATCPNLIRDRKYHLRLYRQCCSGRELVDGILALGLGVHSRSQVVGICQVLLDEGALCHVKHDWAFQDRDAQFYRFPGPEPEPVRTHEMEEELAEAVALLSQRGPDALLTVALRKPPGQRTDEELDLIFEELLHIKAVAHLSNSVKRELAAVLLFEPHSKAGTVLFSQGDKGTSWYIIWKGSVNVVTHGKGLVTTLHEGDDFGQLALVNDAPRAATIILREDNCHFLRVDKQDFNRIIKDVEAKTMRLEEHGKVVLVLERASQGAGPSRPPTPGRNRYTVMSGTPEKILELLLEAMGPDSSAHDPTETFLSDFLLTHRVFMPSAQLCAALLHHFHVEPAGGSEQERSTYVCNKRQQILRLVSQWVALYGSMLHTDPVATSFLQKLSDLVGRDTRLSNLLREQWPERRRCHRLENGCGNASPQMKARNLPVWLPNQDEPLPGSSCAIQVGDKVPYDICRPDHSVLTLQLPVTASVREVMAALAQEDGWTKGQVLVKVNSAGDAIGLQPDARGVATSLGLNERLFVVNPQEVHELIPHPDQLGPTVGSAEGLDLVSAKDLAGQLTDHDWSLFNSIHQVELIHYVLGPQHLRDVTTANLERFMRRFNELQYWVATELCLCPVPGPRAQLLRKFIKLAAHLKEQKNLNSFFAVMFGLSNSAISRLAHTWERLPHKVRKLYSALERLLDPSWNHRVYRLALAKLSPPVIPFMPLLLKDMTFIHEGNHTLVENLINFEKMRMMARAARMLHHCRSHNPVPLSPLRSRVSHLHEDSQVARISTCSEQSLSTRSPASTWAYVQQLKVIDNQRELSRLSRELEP

Q: How did the “activity change, negative = inhibition” value turn out when `CCOc1ccc(CCNC(=O)c2cccc(S(=O)(=O)N3CCCCC3)c2)cc1OCC` was run?
A: Its value is 1.12%.

Q: `C=CCCCN(Cc1ccccc1)S(=O)(=O)c1ccccc1Br` was tested. Which activity change, negative = inhibition did it give?
A: The activity change, negative = inhibition was -1.46% [at 30.8 µM].

Q: Which “activity change, negative = inhibition” value does the source give for `CCCCCN(C(=O)CCC(=O)OCc1ccc(C(C)C)cc1)c1c(N)n(CCCC)c(=O)[nH]c1=O` here?
A: The value was 4.99%.

Q: Which “activity change, negative = inhibition” value does the source give for `COc1ccc(Br)cc1CNC(=O)c1ccc2nc(C(C)C)oc2c1` here?
A: Its value is -23.2%.

Q: Which “activity change, negative = inhibition” value does the source give for `Cc1ccc2c(c1)C=CC(C#N)N2C(=O)c1ccccc1` (configuration not stated) here?
A: The value was -8.31%.

Q: Which activity change, negative = inhibition does the source give for `CC(/C=C1\SC(=S)N(NS(=O)(=O)c2ccccc2)C1=O)=C\c1ccccc1` here?
A: The activity change, negative = inhibition was -10.4% [at 30.8 µM].

Q: `CC(C)OC(=O)c1c(-c2ccccc2)c(-c2ccccc2)nn(C)c1=O` was tested. Which “activity change, negative = inhibition” value did it give?
A: Its value is 3.17%.

Q: How did the “activity change, negative = inhibition” value turn out when `CCN1C/C(=C/c2ccc(N3CCOCC3)cc2)C(=O)/C(=C/c2ccc(N3CCOCC3)cc2)C1` was run?
A: The value was 129%.

Q: For `O=C(O)C(c1ccccc1)N1C(=O)/C(=C\c2ccc(-c3ccccc3Cl)o2)SC1=S` (configuration not stated), which “activity change, negative = inhibition” value is on record?
A: Its value is -19.4%.

Q: How did the “activity change, negative = inhibition” value turn out when `Cc1ccc(CN(C(=O)COc2cccc(Cl)c2)c2ccccn2)o1` was run?
A: Its value is 10.5%.

Q: For `CC(Sc1ccccc1)C(=O)NNC(=O)c1csc(N2CCOCC2)n1` (configuration not stated), which activity change, negative = inhibition is on record?
A: Its activity change, negative = inhibition is 1.84% [at 30.8 µM].

Q: How did the “activity change, negative = inhibition” value turn out when `NC(=O)c1sc(=S)n2c1[nH]c(=O)c1sccc12` was run?
A: The value was 8.7%.

Q: `Cc1ccc(NC(=O)N2CCN(c3nnc(C)c4c(C)n(-c5ccc(Cl)cc5)nc34)CC2)c(C)c1` was tested. Which “activity change, negative = inhibition” value did it give?
A: Its value is 21.5%.

Q: With `COc1cc(/C=C2\SC(=S)N(NS(=O)(=O)c3ccc(C)cc3)C2=O)cc(OC)c1OC` as the compound, how does the “activity change, negative = inhibition” value read?
A: Its value is -14.6%.

Q: For `CC1(C)Cc2ccccc2-c2nnc(-c3ccc4ccccc4n3)n21`, which “activity change, negative = inhibition” value is on record?
A: Its value is 11.3%.

Q: `COc1ccc(NC(=O)c2ccc(NC3=NC4CS(=O)(=O)CC4S3)cc2)cc1` (configuration not stated) was tested. Which activity change, negative = inhibition did it give?
A: Its activity change, negative = inhibition is -1.99% [at 30.8 µM].

Q: With `COc1cc2c(cc1OC)-c1cc(NC3CCCCC3)nc(=O)n1CC2` as the compound, how does the activity change, negative = inhibition read?
A: The activity change, negative = inhibition was 14.4% [at 30.8 µM].

Q: With `Cc1ccccc1OCc1nc2ccccc2n1Cc1ccccc1Cl` as the compound, how does the “activity change, negative = inhibition” value read?
A: The value was -13.7%.

Q: Which “activity change, negative = inhibition” value does the source give for `CCOC(=O)C1CCN(C(=O)c2cccc(S(=O)(=O)N(CC)c3ccccc3)c2)CC1` here?
A: Its value is 9.28%.

Q: With `CN(C)c1ccc(/C=C/C(=O)c2ccc3c(c2)OCO3)cc1` as the compound, how does the “activity change, negative = inhibition” value read?
A: The value was 81.3%.

Q: Which activity change, negative = inhibition does the source give for `COc1ccccc1Sc1nc(-c2ccccc2)ncc1OC` here?
A: Its activity change, negative = inhibition is 8.06% [at 30.8 µM].

Q: How did the activity change, negative = inhibition turn out when `O=C(NCC1CCCO1)c1ccc(C(=O)NCC2CCCO2)cc1` (configuration not stated) was run?
A: Its activity change, negative = inhibition is -1.36% [at 30.8 µM].

Q: With `CCOC(=O)c1sc(N=NC2=C(O)CCCC2=O)c(C(=O)OCC)c1C` as the compound, how does the activity change, negative = inhibition read?
A: The activity change, negative = inhibition was -17% [at 30.8 µM].

Q: Which activity change, negative = inhibition does the source give for `COC(=O)C1(Cc2ccccc2)NC(c2ccc(F)cc2)C2C(=O)N(C)C(=O)C21` (configuration not stated) here?
A: Its activity change, negative = inhibition is 4.27% [at 30.8 µM].

Q: `CCCC1CC(c2csc(N)n2)CCO1` (configuration not stated) was tested. Which “activity change, negative = inhibition” value did it give?
A: The value was -9.73%.

Q: With `CCOc1cccc(CC(=O)NCc2ccc3c(c2)CCN3C(C)=O)c1OCC` as the compound, how does the “activity change, negative = inhibition” value read?
A: Its value is 18.2%.

Q: Which “activity change, negative = inhibition” value does the source give for `O=C(COc1ccc(F)cc1)Nc1nccs1` here?
A: Its value is -17%.

Q: `COC(=O)C1=CN(c2ccc(F)cc2)C(N)=C(C#N)C1c1cccc(OC)c1OC` (configuration not stated) was tested. Which activity change, negative = inhibition did it give?
A: The activity change, negative = inhibition was -6.52% [at 30.8 µM].

Q: With `Cc1ccc(Cl)cc1NC(=O)c1ccccc1OCC(=O)Nc1ccc(Cl)cc1` as the compound, how does the activity change, negative = inhibition read?
A: Its activity change, negative = inhibition is -9.99% [at 30.8 µM].

Q: For `CC(C)(C)c1nc(-c2ccccc2)nc2c1OCCC2`, which “activity change, negative = inhibition” value is on record?
A: The value was -5.2%.

Q: For `COc1ccc(-c2oc3cccnc3c2C#CCO)cc1`, which “activity change, negative = inhibition” value is on record?
A: The value was -4.46%.

Q: Which “activity change, negative = inhibition” value does the source give for `COC(=O)c1cc(OC)nc2ccc(Br)cc12` here?
A: Its value is 8.73%.

Q: With `CCOC(=O)c1cc2n(c1N)-c1ccccc1C2=O` as the compound, how does the “activity change, negative = inhibition” value read?
A: The value was 184%.

Q: With `CCN(CC(=O)Nc1ccccc1C(F)(F)F)C(=O)CCOc1ccccc1C` as the compound, how does the activity change, negative = inhibition read?
A: The activity change, negative = inhibition was -14% [at 30.8 µM].

Q: `COc1cccc(OCCOc2ccc(/C=C3\C(=N)N4N=C(S(C)(=O)=O)SC4=NC3=O)cc2OC)c1` was tested. Which “activity change, negative = inhibition” value did it give?
A: The value was 6.09%.

Q: For `Cc1sc(N)c(C(=O)c2ccccc2Cl)c1C`, which “activity change, negative = inhibition” value is on record?
A: Its value is 0.776%.

Q: With `O=C(NS(=O)(=O)c1ccc2ccc(S(=O)(=O)NCCSc3ccccc3)cc2c1)c1cccc2ccccc12` as the compound, how does the “activity change, negative = inhibition” value read?
A: The value was -1.96%.

Q: With `COc1ccc(N2CCN(C(=O)c3cc(C)on3)CC2)cc1` as the compound, how does the “activity change, negative = inhibition” value read?
A: The value was 12.4%.

Q: How did the “activity change, negative = inhibition” value turn out when `COc1ccc(N(C)S(=O)(=O)c2cccc3nsnc23)cc1` was run?
A: Its value is 14.1%.
